This note sets out measurements from PubChem BioAssay.

The source made the active and inactive calls. Unless noted, the rule behind the calls is not given here.

The nature of experiment [1]: HepG2 liver cancer cell viability effects, profiling panel, resazurin fluorescence, 24 h, PK04 Diversity Set (AID 1172). Note: test concentration not given here. Particulars: higher = more signal. In general terms: The colour change of resazurin is a common sign of viable cells or microbes.
Experiment [2] in a line: basal S. cerevisiae growth modulation, no modifier, primary screen, OD600, strain BY4716, 24 h, basal condition (AID 1173). As to conditions: OD600, 24 h, higher = more signal, called active from +8 up or from −8 down.
A short description of experiment [3]: MM1S myeloma cell viability, profiling panel, resazurin fluorescence, basal, 24 h, PK04 Diversity Set (AID 1174).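 Note: MM1S multiple myeloma cell line; test concentration not given here.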 Particulars: higher = more signal, called active from +8 up or from −8 down.
Experiment [4] addresses Dihydroorotate dehydrogenase (quinone), mitochondrial (Plasmodium falciparum (isolate 3D7)) (UniProt Q08210). Nature of the experiment: PfDHODH enzyme inhibitors, primary screen, biochemical, C-terminal His tag, absorbance 600 nm (AID 1175).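 Note: recombinant parasite enzyme with a five histidine tag at its C terminus; test concentration not given here.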 Particulars: DCIP absorbance 600 nm, higher = more signal, called active from +8 up or from −8 down.
Experiment [5] in a line: P. aeruginosa biofilm formation inhibitors, primary screen, strain PAO1, LB-PBS medium, absorbance 600 nm (AID 1176). Note: test concentration not given here. As to conditions: P. aeruginosa PAO1 growth/biofilm, A600, 12 h; higher = more signal.
Experiment [6] in a line: S. cerevisiae RM11-1a growth modifiers, primary screen, strain RM11-1a, OD600, basal, 24 h (AID 1177).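 Note: cultures grown under basal conditions with no added stressor; test concentration not given here.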 As to conditions: OD600, 24 h, higher = more signal, called active from +8 up or from −8 down.
Experiment [7] in a line: E. coli acrAB mutant growth effects, primary screen, E. coli filamentation inducers, strain DRC39, OD650, 24 h (AID 1178).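 Note: growth measured as culture turbidity by optical density at 650 nm; test concentration not given here.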 Particulars: higher = more signal, called active from +8 up or from −8 down.
The nature of experiment [8]: E. coli acrAB mutant growth effects, primary screen, E. coli filamentation inducers, strain DRC39, OD650, 48 h (AID 1179).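 Note: screen aims at cell division blockers that make cells filament.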 As to conditions: E. coli DRC39 delta-acrAB growth, higher = more signal, called active from +8 up or from −8 down.
The nature of experiment [9]: RPMI8226 myeloma cell viability, profiling panel, resazurin fluorescence, basal, 24 h, PK04 Diversity Set (AID 1180).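 Note: RPMI8826 multiple myeloma cell line at 5000 cells per well; test concentration not given here.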 As to conditions: higher = more signal.
Experiment [10] addresses E3 ubiquitin-protein ligase XIAP (Homo sapiens) (UniProt P98170). Nature of the experiment: XIAP binders, primary screen, biophysical, small-molecule microarray, fluorescence 635 nm (AID 1181).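 Note: score merges 667 nm emission and signal to noise over triplicate slides.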 As to conditions: small-molecule microarray binding, higher = more signal.

Dihydroorotate dehydrogenase (quinone), mitochondrial (Plasmodium falciparum (isolate 3D7)), sequence (Q08210 whole entry, looked up): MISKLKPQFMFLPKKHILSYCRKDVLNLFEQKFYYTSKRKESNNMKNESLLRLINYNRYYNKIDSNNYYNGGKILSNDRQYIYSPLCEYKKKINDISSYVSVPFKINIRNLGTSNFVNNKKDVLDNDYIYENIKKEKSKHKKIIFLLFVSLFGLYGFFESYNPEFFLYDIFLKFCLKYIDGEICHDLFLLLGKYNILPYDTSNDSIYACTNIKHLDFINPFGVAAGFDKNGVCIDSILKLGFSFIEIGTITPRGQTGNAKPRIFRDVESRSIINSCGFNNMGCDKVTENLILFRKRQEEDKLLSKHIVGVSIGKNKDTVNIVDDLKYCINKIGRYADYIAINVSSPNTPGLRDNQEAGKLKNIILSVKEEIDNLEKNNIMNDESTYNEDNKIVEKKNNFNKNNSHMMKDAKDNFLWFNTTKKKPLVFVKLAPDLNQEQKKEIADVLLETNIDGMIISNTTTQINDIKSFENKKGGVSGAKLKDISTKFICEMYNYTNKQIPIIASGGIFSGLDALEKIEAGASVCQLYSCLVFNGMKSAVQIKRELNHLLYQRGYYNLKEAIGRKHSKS
E3 ubiquitin-protein ligase XIAP (Homo sapiens), sequence (P98170 whole entry, looked up): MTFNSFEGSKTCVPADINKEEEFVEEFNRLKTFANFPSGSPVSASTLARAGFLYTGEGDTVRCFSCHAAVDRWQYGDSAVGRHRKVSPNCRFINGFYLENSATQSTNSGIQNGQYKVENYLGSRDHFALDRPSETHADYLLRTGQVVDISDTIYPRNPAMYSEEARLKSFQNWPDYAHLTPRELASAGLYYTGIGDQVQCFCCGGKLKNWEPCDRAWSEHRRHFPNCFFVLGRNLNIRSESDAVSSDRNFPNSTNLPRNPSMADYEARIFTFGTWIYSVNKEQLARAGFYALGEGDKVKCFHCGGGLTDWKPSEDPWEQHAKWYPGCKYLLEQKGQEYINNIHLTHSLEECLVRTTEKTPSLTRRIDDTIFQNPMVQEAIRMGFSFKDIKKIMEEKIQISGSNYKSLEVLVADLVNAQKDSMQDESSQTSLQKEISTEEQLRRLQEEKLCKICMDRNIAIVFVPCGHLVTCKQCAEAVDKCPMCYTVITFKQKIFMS

On to `O=C1c2ccccc2[C@](Cc2ccccc2I)(C(=O)NC2CC2)[C@H](c2ccc(CO)cc2)N1Cc1ccccc1C(F)(F)F`, for which the z-score in experiment [1] is -0.113; in [2], -0.637 (inactive); in experiment [3], 0.762 (inactive); in experiment [5], 0.842 (inactive); in [6], 0.108 (inactive); in experiment [7] it was 0.169 (inactive). In addition, the figures for the z-score in [8] and in experiment [9] were -0.707 (inactive) and 0.154, respectively. In addition, the composite z-score was 0.129 (inactive) in experiment [4] and 0.125 in [10].

Regarding `C=CCC(OC(C)=O)[C@@H]1[C@@H](N(Cc2cccc3ccccc23)C(=O)Cc2ccc(F)cc2)c2cc(OCCCO)ccc2N1C(=O)c1ccc(-c2ccccc2)cc1` (stereo not given in full), the z-score is -0.271 in [1]; 0.388 (inactive) in [2]; -0.0279 (inactive) in experiment [3]; 0.231 (inactive) in experiment [5]; -0.163 (inactive) in [6]; -0.386 (inactive) in [7]. The figures for the z-score in experiment [8] and in experiment [9] were -0.0169 (inactive) and 0.336, respectively. Besides, the composite z-score in experiment [4] was 0.366 (inactive); in experiment [10], 0.0623.

Take `CC(=O)NCCCC[C@@H]1NC(=O)[C@H]2C[C@@H](C(=O)NCCCCCNC(=O)CS)[C@@H](c3cccc(OCCO)c3)N2C1=O`: the z-score was -0.223 in [1]; 0.332 (inactive) in experiment [2]; -0.0374 (inactive) in [3]; 0.559 (inactive) in experiment [5]; -0.39 (inactive) in [6]; -0.0744 (inactive) in experiment [7]. For the same compound, the z-score was 0.382 (inactive) in [8] and -0.653 in experiment [9]. Besides, the composite z-score in experiment [4] was 0.657 (inactive); in experiment [10], 2.75.

For `COCCCNC(=O)[C@@]1(c2ccc([N+](=O)[O-])cc2)CC(=O)N(CC23CC4CC(CC(C4)C2)C3)[C@@H]1c1ccc(CO)cc1I`, the z-score is -2.61 in experiment [1]; 1.02 (inactive) in experiment [2]; -3.15 (inactive) in [3]; 0.457 (inactive) in [5]; 2.43 (inactive) in [6]; -0.0284 (inactive) in experiment [7]. Besides, the z-score was -0.107 (inactive) in experiment [8] and -3.52 in experiment [9]. Moreover, the figures for the composite z-score in experiment [4] and in experiment [10] were 1.11 (inactive) and 0.144, respectively.

Turning to `O=C1N[C@@H](Cc2ccccc2)C(=O)N2[C@@H]1C[C@@H](C(=O)O)[C@H]2c1ccc(O)cc1`, the z-score was -0.425 in experiment [1]; -1.14 (inactive) in experiment [2]; 0.746 (inactive) in experiment [3]; -0.13 (inactive) in [5]; -0.319 (inactive) in experiment [6]; -0.143 (inactive) in experiment [7]. The z-score in experiment [8] is -0.803 (inactive); in experiment [9], 0.0674. Further, the values for the composite z-score in experiment [4] and in experiment [10] were -0.708 (inactive) and 0.0518, respectively.

Turning to `CC(C)N1CC=CC23O[C@@H]4/C=C\CCCOC(=O)C4[C@H]2C(=O)N(CCCCCCO)[C@@H]3C1=O` (stereo not given in full), the z-score is 0.95 in experiment [1]; -1.13 (inactive) in experiment [2]; 1.3 (inactive) in experiment [3]; -0.401 (inactive) in experiment [5]; 0.0759 (inactive) in [6]; 1.62 (inactive) in experiment [7]. Besides, the z-score in experiment [8] is 1.93 (inactive); in experiment [9], 0.708. Also, the figures for the composite z-score in experiment [4] and in experiment [10] were -0.475 (inactive) and 0.0537, respectively.

Take `O=C1C[C@@](C(=O)NCc2ccccc2)(c2ccc([N+](=O)[O-])cc2)[C@@H](c2ccc(CO)cc2I)N1CC12CC3CC(CC(C3)C1)C2`: the z-score is -1.28 in experiment [1]; -0.787 (inactive) in experiment [2]; -1.73 (inactive) in [3]; 0.593 (inactive) in experiment [5]; -0.229 (inactive) in [6]; 0.0207 (inactive) in experiment [7]. The figures for the z-score in [8] and in [9] were 0.348 (inactive) and -2.62, respectively. Further, the composite z-score in experiment [4] was -0.0036 (inactive); in experiment [10] it was -0.227.

As for `C[C@@H]1ON(c2ccc(I)cc2)[C@H](c2ccc(OC(=O)OC(C)(C)C)cc2)[C@H]1C(=O)N1C(=O)OC[C@H]1Cc1ccccc1`, the z-score is 1.14 in [1]; -1.24 (inactive) in [2]; 1.6 (inactive) in [3]; 0.294 (inactive) in experiment [5]; 0.61 (inactive) in [6]; 1.81 (inactive) in experiment [7]. Also, the z-score in experiment [8] was 1.2 (inactive); in experiment [9], 1.87. The composite z-score in [4] is -0.571 (inactive); in experiment [10], -0.0448.

As to `NC(=O)[C@H]1[C@@H]2C(=O)O[C@@H](c3ccccc3)[C@@H](c3ccccc3)N2[C@@H](c2ccc(O)cc2)[C@]12C(=O)Nc1ccccc12`, the z-score was -0.367 in [1]; -0.376 (inactive) in [2]; 0.0279 (inactive) in experiment [3]; 0.0332 (inactive) in experiment [5]; 0.575 (inactive) in experiment [6]; -0.145 (inactive) in experiment [7]. Also, the z-score in experiment [8] was 0.0129 (inactive); in experiment [9], 0.417. Further, the results for the composite z-score in [4] and in experiment [10] were 0.0023 (inactive) and -0.0559, respectively.

For the compound `O=C1C2C=CC(C(O)c3ccc4c(c3)OCO4)N(Nc3ccccc3)C2C(=O)N1c1ccccc1` (stereo not given), the z-score in experiment [1] was -0.0551; in [2], 0.939 (inactive); in [3], -0.793 (inactive); in experiment [5], 0.338 (inactive); in [6], 0.581 (inactive); in experiment [7], -0.0005 (inactive). Besides, the z-score in [8] is -0.387 (inactive); in experiment [9], -0.827. Moreover, the values for the composite z-score in experiment [4] and in experiment [10] were 0.0433 (inactive) and -0.0524, respectively.

With `O=C(O)[C@@H]1C[C@@H]2C(=O)N3CCC[C@H]3C(=O)N2[C@@H]1c1cccc(OCCO)c1`, the z-score in experiment [1] is -0.188; in experiment [2] it was -1.28 (inactive); in [3] it was -0.447 (inactive); in experiment [5], 0.547 (inactive); in [6] it was 0.0761 (inactive); in experiment [7], -0.185 (inactive). Besides, the z-score was -0.685 (inactive) in experiment [8] and -0.0605 in experiment [9]. Further, the composite z-score in experiment [4] is -0.899 (inactive); in [10] it was 0.338.

With `CCC(CC)C(O)C1C=CC2C(=O)N(c3ccccc3)C(=O)C2N1Nc1ccc([N+](=O)[O-])cc1` (stereo not given), the z-score in experiment [1] was -0.536; in experiment [2], 0.593 (inactive); in experiment [3], -0.89 (inactive); in [5], 0.862 (inactive); in experiment [6], 0.105 (inactive); in experiment [7] it was -0.667 (inactive). The z-score was -0.162 (inactive) in experiment [8] and -0.587 in experiment [9]. Also, the results for the composite z-score in [4] and in experiment [10] were 0.837 (inactive) and 0.0855, respectively.
